L3MBTL1 block: qHTS Assay for the Inhibitors of L3MBTL1 | Lethal(3)malignant brain tumor-like protein 1 (Homo sapiens), Q9Y468 | AlphaScreen L3MBTL1–H3K9me1 peptide binding | Potency, µM (doses to about 57.1 µM), most hits filed as inhibitors | 0.66% of 230,000 active; also: nearly all actives have a fitted effect of over 60% in size
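AlphaScreen proximity signal between nickel-chelate acceptor and streptavidin donor beads (final 10 ug/mL) reports binding of 50 nM L3MBTL1 to 75 nM biotin-H3 K9me1 peptide; complex incubated with compounds 30 min at room temperature; cefsulodin titration as control.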
Sfp PPTase inh: qHTS Assay for Inhibitors of Bacillus subtilis Sfp phosphopantetheinyl transferase (PPTase); 4'-phosphopantetheinyl transferase ffp (Bacillus subtilis), Q9F4F7; Biochemical Sfp PPTase activity, qHTS; Potency, µM, usual class: inhibitors; 3.5% of 310,000 active; AID 1490, 2009;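 also: the enzyme is Sfp with the accession as filed and its product quenches rhodamine fluorescence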
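After 15 min at room temperature with compound, 15 nM Sfp received 5 uM rhodamine-CoA plus 12.5 uM BHQ-2-ybbR (50 mM Hepes pH 7.6, 10 mM MgCl2). Rate came from the fluorescence difference over 30 min, ex 525/em 598 nm.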
HP1b binding inh: HTS for Inhibitors of HP1-beta Chromodomain Interactions with Methylated Histone Tails. 0.56% of 390,000 active. AlphaScreen HP1-beta / biotin-H3K9me3 peptide binding. AID 540317, 2011. Potency, µM (series often up to 114 µM), most hits filed as inhibitors. Chromobox protein homolog 1 (Homo sapiens), P83916; also: nearly all actives have a fitted effect of over 70% in size
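AlphaScreen: HP1-beta (50 nM) preformed 30 min with biotin-H3(1-18)K9me3 peptide (50 nM) in PBS pH 7.4, 0.01% Tween-20. Compound added for 30 min at RT, then streptavidin donor/nickel chelate acceptor beads (10 ug/mL) for 30 min.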
BAZ2B inh: qHTS Assay for Inhibitors of BAZ2B | Bromodomain adjacent to zinc finger domain protein 2B (Homo sapiens), Q9UIF8 | Potency, µM (highest dose often 114 µM), usual class: inhibitors | AlphaScreen BAZ2B-H3K14Ac peptide displacement | 4.4% of 360,000 active | AID 504333, 2011; also: nearly all actives have a fitted effect of over 60% in size
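BAZ2B 50 nM plus b-H3(5-23)K14Ac 50 nM, PBS pH 7.4/0.01% Tween-20, 30 min RT; compound added (max 110 uM), 30 min RT; streptavidin donor/Ni-chelate acceptor beads 10 ug/mL final, 20 min dark; AlphaScreen read.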
JMJD2A Tudor inh: qHTS Assay for Inhibitors of JMJD2A-Tudor Domain; Lysine-specific demethylase 4A (Homo sapiens), O75164; 4.4% of 390,000 active; AlphaScreen JMJD2A-Tudor / H3K4me3 peptide binding; AID 504339, 2011; Potency, µM (highest dose often 114 µM), hits mostly inhibitors; also: nearly all actives have a fitted effect of over 50% in size
Target sequence (O75164 whole entry, looked up, the tested form may be a part): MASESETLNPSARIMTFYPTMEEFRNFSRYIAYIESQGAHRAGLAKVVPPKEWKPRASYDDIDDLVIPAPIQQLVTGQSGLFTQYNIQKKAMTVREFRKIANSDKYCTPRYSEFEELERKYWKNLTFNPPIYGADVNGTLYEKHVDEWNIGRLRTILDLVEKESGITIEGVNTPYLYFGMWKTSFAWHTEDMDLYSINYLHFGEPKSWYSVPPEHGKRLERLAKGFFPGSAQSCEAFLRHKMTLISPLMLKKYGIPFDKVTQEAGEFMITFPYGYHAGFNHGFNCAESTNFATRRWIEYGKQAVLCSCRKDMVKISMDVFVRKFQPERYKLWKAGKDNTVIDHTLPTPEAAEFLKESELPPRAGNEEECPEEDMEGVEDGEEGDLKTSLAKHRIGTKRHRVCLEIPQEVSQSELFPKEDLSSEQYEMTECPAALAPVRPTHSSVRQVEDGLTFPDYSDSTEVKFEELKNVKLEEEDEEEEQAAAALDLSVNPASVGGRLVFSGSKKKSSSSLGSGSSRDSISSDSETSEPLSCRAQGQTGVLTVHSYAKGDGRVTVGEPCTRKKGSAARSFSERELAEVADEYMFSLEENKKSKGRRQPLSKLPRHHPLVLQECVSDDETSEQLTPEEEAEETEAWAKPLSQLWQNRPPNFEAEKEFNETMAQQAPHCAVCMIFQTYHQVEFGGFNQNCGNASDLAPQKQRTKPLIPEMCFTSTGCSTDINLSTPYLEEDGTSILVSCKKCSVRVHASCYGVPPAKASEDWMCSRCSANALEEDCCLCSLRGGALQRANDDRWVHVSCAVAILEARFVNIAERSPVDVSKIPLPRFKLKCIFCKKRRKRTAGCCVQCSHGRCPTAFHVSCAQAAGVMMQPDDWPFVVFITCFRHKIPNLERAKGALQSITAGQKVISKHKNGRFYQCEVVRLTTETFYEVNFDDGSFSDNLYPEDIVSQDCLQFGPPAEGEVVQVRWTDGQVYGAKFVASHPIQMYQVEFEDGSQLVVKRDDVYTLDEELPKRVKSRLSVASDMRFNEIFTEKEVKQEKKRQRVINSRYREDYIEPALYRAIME
G9a block: qHTS Assay for Inhibitors of Histone Lysine Methyltransferase G9a; Histone-lysine N-methyltransferase EHMT2 (Homo sapiens), Q96KQ7; G9a H3K9 monomethylation, AlphaScreen, 2 h; Potency, µM (highest dose often 102 µM), most hits filed as inhibitors; 8.8% of 350,000 active; AID 504332, 2011; also: nearly all actives have a fitted effect of over 75% in size
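AlphaScreen detection with an anti-monomethyl H3K9 antibody quantified product after a 2 h room-temperature reaction containing 500 nM biotinylated H3K9 peptide, 20 µM SAM and 20 nM enzyme, which had been preincubated 15 min with compound.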
Large screens that a line does not name were inactive; ! = not confirmed by another sample. In the library only some 12% were active in any assay of this set; here they are far more common. Calls follow the shape of the dose curve; as a rule, active = well fitted curve in the direction sought with a large enough effect; inconclusive = small, poorly fitted or top-dose-only effect, or another doubt; inactive = no such curve, though single readings can be large; an effect the other way counts as inactive or inconclusive.

CCOc1ccc(CC(=O)NNC(=S)Nc2ccccc2)cc1Br	G9a block 25.1µM (no result: L3MBTL1 block)
O=C(O)C1CC(=O)N(Cc2ccccc2)C1 (stereo not given)	none
CSc1nnc(-c2cccc(NC(=O)c3ccccc3)c2)n1C	G9a block 50µM
CCOC(=O)Cc1csc(NC(=O)Cc2cccs2)n1	L3MBTL1 block inconclusive, BAZ2B inh 50µM, JMJD2A Tudor inh 45µM
Cc1ccc(C(=O)NNC(=O)c2ccncc2)cc1C	none
COc1ccccc1-c1c(C)nn2c(N3CCN(c4ccc(F)cc4)CC3)cc(C)nc12	none (no result: L3MBTL1 block, Sfp PPTase inh)
CCOC(=O)C1=C(N)Oc2cc(O)ccc2C1c1cccc([N+](=O)[O-])c1 (stereo not given)	BAZ2B inh 40µM, JMJD2A Tudor inh inconclusive (no result: G9a block)
COc1ccccc1CN1CCNC(=O)C1CC(=O)NCC1CCOCC1 (stereo not given)	none (no result: L3MBTL1 block)
CN(C)c1ccc(CN2CCCCCC2)cc1	G9a block inconclusive
O=[N+]([O-])c1ccc(O)c(/C=N/n2c(-c3ccccc3)n[nH]c2=S)c1	Sfp PPTase inh inconclusive, JMJD2A Tudor inh 5.62µM
Cc1ccc(/C=N/Nc2nc(C(C)(C)C)cs2)o1	Sfp PPTase inh 50µM, HP1b binding inh inconclusive, BAZ2B inh 45µM, JMJD2A Tudor inh 45µM, G9a block 10µM
O=C(Nc1nccs1)c1cc(-c2ccco2)nc2ccccc12	L3MBTL1 block 14.1µM, BAZ2B inh 50.1µM, G9a block inconclusive
CCCCNC(=O)NNc1nc(Cl)cc(C)c1C#N	G9a block 32µM
CCOC(=O)N1CCN(C(=O)CN(Cc2ccc(Cl)cc2)S(=O)(=O)c2ccc(C)cc2)CC1	none (no result: L3MBTL1 block)
CCc1nnc(NC(=O)c2c(O)c3cccc4c3n(c2=O)CC4)s1	none (no result: L3MBTL1 block, HP1b binding inh, JMJD2A Tudor inh)
COc1ccc(CCn2c(=N)c(C(=O)N3CCN(C)CC3)cc3c(=O)n4ccccc4nc32)cc1	G9a block 40µM
COc1ccc2[nH]cc(CCNc3ncnc4ccc(-c5c(C)noc5C)cc34)c2c1	none (no result: L3MBTL1 block, HP1b binding inh, BAZ2B inh, JMJD2A Tudor inh)
C=CCn1c(-c2cccn(Cc3cccc(Cl)c3)c2=O)n[nH]c1=S	JMJD2A Tudor inh 20µM, G9a block 11µM
CCCCNC(=O)c1ccc2c(c1)NC(=O)C(CS(=O)(=O)Cc1ccc(C)cc1)N2 (stereo not given)	G9a block inconclusive (no result: L3MBTL1 block, Sfp PPTase inh)
Cc1ccc(Oc2ccc(NC(=O)CSc3n[nH]c(N)n3)cc2)cc1	G9a block inconclusive
CCc1ccc(C(=O)NNC(=O)c2cccc(S(=O)(=O)N3CCN(C)CC3)c2)cc1	G9a block 56µM (no result: Sfp PPTase inh)
CCc1ccc(NCc2cc3ccc(OC)cc3n(CC(=O)Nc3ccc(C(C)C)cc3)c2=O)cc1	BAZ2B inh inconclusive (no result: L3MBTL1 block, Sfp PPTase inh)
COCc1nc2ccccc2n1Cc1ccc(C(C)(C)C)cc1	none (no result: L3MBTL1 block, Sfp PPTase inh)
CC(C)c1ccc(CCNC(=O)CSC(=S)N2CCCC2)cc1	G9a block 15.8µM (no result: Sfp PPTase inh)
CCOC(=O)Cn1cc(/C=C/[N+](=O)[O-])c2ccccc21	BAZ2B inh inconclusive (no result: G9a block)
COc1ccc(NC(=O)CN(C)S(=O)(=O)c2ccc3[nH]c4c(c3c2)CCCC4)cc1Cl	JMJD2A Tudor inh inconclusive, G9a block inconclusive (no result: L3MBTL1 block, Sfp PPTase inh)
COc1ccc(C2/C(=C(/O)c3ccccc3)C(=O)C(=O)N2CC(C)O)c(OC)c1 (stereo not given)	JMJD2A Tudor inh 18µM, G9a block inconclusive
COC(=O)c1ccc(C(=S)N2CCOCC2)cc1	Sfp PPTase inh 22µM, HP1b binding inh inconclusive, G9a block inconclusive
COc1ccc(C(=O)COC(=O)[C@H](C)Nc2ccc(C(F)(F)F)cc2[N+](=O)[O-])c(OC)c1	BAZ2B inh 50µM, G9a block inconclusive
